This is part of a sample that, as a whole, favours compounds with a hit. Of some 79,000 tested, about 15% had one in any assay. The source made the active and inactive calls. Cut-off read from the data, not from the text of the source: active = growth inhibition above about 70%; inactive = the rest.
Assay: NCI Yeast Anticancer Drug Screen. Data for the wt1 strain (AID 149);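 note: 0% = growth of vehicle-treated wt1 cultures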
Conditions: S. cerevisiae wt1 strain (SPY 50644) growth inhibition, active compounds read high
Experimental: Growth inhibition of yeast strains with defined genetic alterations is measured as a screen for potential anti-cancer activity. Selected strains with alterations in DNA damage repair or cell cycle control were exposed to compounds and growth inhibition was measured relative to vehicle treated controls. The strain used in this assay is wt1

Measured: growth inhibition

COc1cc2ccnc(-c3c4ccccc4c(N)c4c(OC)c(OC)ccc34)c2cc1OC
inactive: at 1.2 µM -4% | at 3.7 µM -5% | at 11.0 µM -5% | at 33.0 µM -4% | at 100.0 µM 30%

COc1ccc(/C=C/c2sc3ccccc3[n+]2CCCCI)cc1OC
active: at 100.0 µM 89%
inactive: at 1.2 µM -84% | at 3.7 µM -3% | at 11.0 µM -6% | at 33.0 µM 33%

O=C(/C=C\c1cccc(C(F)(F)F)c1)c1ccccc1
inactive: at 1.2 µM -1% | at 3.7 µM 2% | at 11.0 µM -1% | at 33.0 µM -3% | at 100.0 µM -5%

CCOC(=O)C(C(=O)OCC)=P(c1ccccc1)(c1ccccc1)c1ccccc1
inactive: at 1.2 µM 0% | at 3.7 µM 1% | at 11.0 µM 1% | at 33.0 µM -3%
active: at 100.0 µM 93%

O=C(O)Cc1cc(F)ccc1C(=O)O
inactive: at 1.2 µM 3% | at 3.7 µM 7% | at 11.0 µM 13% | at 33.0 µM 16% | at 100.0 µM 25%

O=C(CC(=O)n1nc(-c2ccccc2)c(N=Nc2ccc(Cl)cc2)c1-c1ccccc1)Nc1cccc(Cl)c1
inactive: at 1.2 µM -2% | at 3.7 µM -3% | at 11.0 µM -5% | at 33.0 µM -4% | at 100.0 µM -5%

CCOC(=O)c1[nH]cc(C)c1-c1cccn1-c1ccc(Cl)cc1[N+](=O)[O-]
inactive: at 1.2 µM 16% | at 3.7 µM 6% | at 11.0 µM 16% | at 33.0 µM 12%
active: at 100.0 µM 80%

COc1cc(/C=N/Nc2nnc3c4ccccc4c4ncccc4c3n2)cc(OC)c1OC
inactive: at 1.2 µM -22% | at 3.7 µM -1% | at 11.0 µM -1% | at 33.0 µM 4% | at 100.0 µM 9%
